# Compound activity as filed in PubChem BioAssay.
# Hits are enriched below; roughly 19% of the tested compounds scored in any of these assays.
# HT1080NT lethal: qHTS for induction of synthetic lethality in tumor cells producing 2HG: qHTS for the HT-1080-NT fibrosarcoma cell line; HT-1080-NT fibrosarcoma viability, CellTiter-Glo ATP luminescence, 48 h; Potency, µM (top dose mostly 46.1 µM), usual class: cytotoxic; 1.6% of 360,000 active; AID 686970, 2013;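 also: NT is the 2HG producing partner of a matched IDH1 knockdown line; nearly all actives have a fitted effect of over 55% in size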
#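 HT-1080-NT fibrosarcoma cells (2HG-overproducing), 750 cells/well in RPMI with 5% FBS, dosed after 2 h and incubated 48 h at 37C. CellTiter-Glo luminescence normalized to DMSO and no-cell wells; concentration-response curves fitted and classed.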
# DT40 TDP1 CPT: qHTS for Inhibitors of human tyrosyl-DNA phosphodiesterase 1 (TDP1): qHTS in cells in presence of CPT. chicken DT40 Tdp1-/-;hTDP1 cells + 20 nM CPT, ATP luminescence, 48 h. Potency, µM (highest dose often 46.2 µM), hits mostly inhibitors. 12% of 420,000 active; also: nearly all actives have a fitted effect of over 55% in size
#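 Chicken DT40 Tdp1-/- cells stably complemented with human TDP1 were seeded at 400 cells/well in medium containing 20 nM camptothecin, exposed to pin-transferred compounds, and grown at 37 °C for at least 48 hr. Viability was read as ATP luminescence.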
# IL-1B inflam inh: qHTS for Inhibitors of Inflammasome Signaling: IL-1-beta AlphaLISA Primary Screen; THP-1 LPS/ATP IL-1B secretion, AlphaLISA, 16 h; hits give low values; activity change, % at 57.5 µM; 4.7% of 360,000 active; AID 743279, 2014; in the data active = activity change below about -50%; inconclusive = mostly about -30% to -49%
#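 Secreted IL-1B measured by AlphaLISA bead assay after 16 h compound exposure of THP-1 cells; compounds (final up to 57.5 uM) added 1 h before LPS (250 ng/mL) and ATP (1.25 mM) stimulation; lower signal means less secretion.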
# TDP1 cell noCPT: qHTS for Inhibitors of human tyrosyl-DNA phosphodiesterase 1 (TDP1): qHTS in cells in absence of CPT; DT40 Tdp1-/- hTDP1 cells, no CPT, ATP luminescence, 48 h; Potency, µM (doses to about 46.2 µM), hits mostly inhibitors; 15% of 420,000 active; also: nearly all actives have a fitted effect of over 55% in size
#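 Luminescent ATP content (CellTiter-Glo) served as the growth readout. Knockout chicken DT40 cells expressing human TDP1 were exposed to compounds without camptothecin for a minimum 48 hr at 37 °C.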
# HT1080 IDH1KD tx: qHTS for induction of synthetic lethality in tumor cells producing 2HG: qHTS for the HT-1080-IDH1KD cell line. HT-1080 IDH1 knockdown viability, ATP luminescence, 48 h. AID 686971, 2013. 2% of 360,000 active. Potency, µM (series often up to 46.1 µM), actives largely listed as cytotoxic
#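 Luminescent ATP read-out (CellTiter-Glo, 10 min at room temperature) after 48 h compound exposure at 37 °C gave viability of IDH1-knockdown HT-1080 cells. Activity was normalised to DMSO and cell-free wells, then fitted as concentration-response curves.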
# Numbers stand for hits; – = inactive; ? = inconclusive; · = no result given. Unless noted, calls follow the shape of the dose curve; as a rule, active = well fitted curve in the direction sought with a large enough effect; inconclusive = small, poorly fitted or top-dose-only effect, or another doubt; inactive = no such curve, though single readings can be large; an effect the other way counts as inactive or inconclusive.
SMILES,HT1080NT lethal,DT40 TDP1 CPT,IL-1B inflam inh,TDP1 cell noCPT,HT1080 IDH1KD tx
Cn1c(=O)c2c(nc(N3CCCCCC3)n2CCSc2nc3ccccc3o2)n(C)c1=O,–,7.3µM,–,23µM,–
CC(C)C[C@H](NC(=O)c1[nH]cnc1C(=O)N[C@H](C)c1ccccc1)C(=O)OC(C)(C)C,?,?,-54.5,18.4µM,?
CCCNC(=O)Cn1cnc2sc(C(=O)N3CCN(Cc4ccc5c(c4)OCO5)CC3)c(C)c2c1=O,–,–,–,–,–
Cc1nc(CNC(=O)CC2C(=O)NCCN2Cc2cccc(Oc3ccccc3)c2)cs1 (stereo unspecified),–,?,–,?,–
O=C(NCc1ccccc1)c1ccc(CNS(=O)(=O)c2ccc(Br)cc2)cc1,·,–,·,–,·
CC(Oc1ccccc1)C(=O)N[C@@H]1C(=O)N2C(C(=O)O)C(C)(C)S[C@H]12 (stereo partly specified),·,–,·,–,·
c1cnc2c(OCc3cn4cccnc4n3)cccc2c1,–,–,–,29.1µM,–
COc1ccc(C(C)(NC(C)=O)c2nc(-c3cccc(F)c3)cs2)cc1 (stereo unspecified),–,?,–,?,–
CCOC(=O)c1c[nH]n(-c2ccccc2)c1=O,–,–,–,–,–
Fc1ccc(C2=CSC3=NCCN23)cc1,–,–,–,–,–
O=C(CSc1nnc(CCCO)n1-c1ccccc1)Nc1nccs1,–,–,–,–,–
COc1cc(C(C)=O)ccc1OC(=O)N1CCOCC1,–,–,–,–,–
COc1ccc(-c2n[nH]c(C(F)(F)F)c2-c2cc3ccccc3o2)c(O)c1,?,13µM,-54,15µM,?
COc1ccccc1Cn1cc(C(=O)c2ccc(Cl)cc2)c(=O)c2ccccc21,·,23.1µM,·,14.6µM,·
Cc1ccc(C(=O)C(c2ccccc2)N2Cc3ccccc3C2=N)cc1 (stereo unspecified),?,10µM,-81,8.2µM,?
CCN(C(=O)CSc1nnc(-c2cc3occc3n2C)n1-c1ccccc1C)c1ccccc1,·,–,·,–,·
C#CCOCCOCCOCCNc1nc(N2CCN(C(=O)CCCCCCCCCCNC(=O)[C@H](CCCCN)n3cc(CCO)nn3)CC2)nc(N2CCN(C(=O)CCCCCCCCCCNC(=O)[C@@H]([C@H](C)O)n3cc(C)nn3)CC2)n1,–,?,-70.8,?,–
CCN(C(=O)c1ccco1)c1nc(CC(=O)Nc2ccc(Cl)cc2)cs1,–,?,–,16.4µM,–
CCCCC1Cc2[nH]c(=S)[nH]c(=O)c2C(c2ccc3ccccc3c2)O1 (stereo unspecified),?,?,–,?,?
O=C(COc1ccccc1Cl)Nc1ccc2[nH]c(=O)[nH]c2c1,–,–,–,–,–
COc1cc(-c2cc3nc(NCCc4ccc(S(N)(=O)=O)cc4)ccn3n2)cc(OC)c1OC,–,23µM,-50,21µM,–
O=C1NC(=O)c2cc3ccccc3cc21,–,–,–,–,–
Cc1ccccc1C(=O)Nc1cccc(C(=O)Nc2ccccc2C(=O)O)c1,–,–,–,–,–
O=C(CSc1ccccc1)N(c1ccc(Br)cc1)c1nccs1,–,?,–,–,–
Cc1noc(C)c1-c1nccc(NCc2cccnc2)n1,·,–,·,–,·
SMILES,HT1080NT lethal,DT40 TDP1 CPT,IL-1B inflam inh,TDP1 cell noCPT,HT1080 IDH1KD tx
CCN(CC(=O)Nc1cc(OC)ccc1OC)Cc1nc2ccccc2c(=O)[nH]1,–,–,–,–,–
COc1ccc(NC(=O)CCn2nc(-c3ccccc3OC)c3c(C)cc(C)nc32)cc1,·,?,·,21µM,·
CCNC(=O)C(=O)N/N=C/c1cc([N+](=O)[O-])ccc1O,–,15µM,–,?,?
Cc1ccc(CCNC(=O)CCn2nc(-c3ccc(C)cc3)ccc2=O)cc1,·,23µM,·,?,·
CCOC(=O)Nc1ccc2c(COC(=O)c3ccccc3O)cc(=O)oc2c1,–,–,–,?,–
Cc1ccc(C)c(C(=O)CN2C(=O)c3ccccc3S2(=O)=O)c1,–,–,–,–,–
Cc1ccc(NS(=O)(=O)c2cc3c4c(c2)CC(=O)N4CCC3)cc1C,–,13µM,–,–,–
CC1(C)CCC(=O)N2CC[C@H]3C[C@H](OC(=O)Nc4ccc(Br)cc4)C[C@@H]1[C@H]32,–,35.5µM,–,?,–
CC(NC(=O)c1ccccc1)C(=O)NC1=NCCS1 (stereo unspecified),–,–,–,–,–
COCC1CCN(Cc2cn[nH]c2-c2cc3ccccc3o2)C1 (stereo unspecified),–,–,–,–,–
Cc1[nH]c(-c2ccc(F)cc2)cc1C(=O)N1CCN(c2ccccc2)CC1,–,?,-56,?,–
Cc1nc2nc(SCC(=O)NC(C)c3ccccc3)nn2c(C)c1Cc1c(F)cccc1Cl (stereo unspecified),·,23µM,·,16µM,·
